Compounds without any hit were thinned out: in the full panel of roughly 79,000, 15% have a hit. Cut-off read from the data, not from the text of the source: active = growth inhibition above about 70%; inactive = the rest.
Experiments:
[1] = NCI Yeast Anticancer Drug Screen. Data for the rad50 strain (AID 155);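 note: 0% = growth of vehicle-only cultures of the same strain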; details: S. cerevisiae rad50 strain growth inhibition; at 50.0 µM; active compounds read high
In short: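 Compounds were tested on a yeast strain with an engineered DNA damage repair alteration; the reported value is growth inhibition normalised to vehicle treatment.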

[2] = NCI Yeast Anticancer Drug Screen. Data for the mec2-1 strain (AID 157); details: S. cerevisiae mec2-1 strain, at 50.0 µM, active compounds read high
In short: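 Yeast mec2-1 mutant treated with compound. Readout: growth inhibition vs vehicle controls.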

[3] = NCI Yeast Anticancer Drug Screen. Data for the sgs1 mgt1 strain (AID 161);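 note: 0% = growth of cultures given vehicle only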; details: S. cerevisiae sgs1 mgt1 strain, at 50.0 µM, active compounds read high
In short: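 Test agents were incubated with a DNA-repair-mutant yeast strain. Growth was then read and compared against vehicle-treated controls.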

[4] = NCI Yeast Anticancer Drug Screen. Data for the cln2 rad14 strain (AID 165);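 note: 0% = growth equal to vehicle treated cultures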; details: S. cerevisiae cln2 rad14 strain, at 50.0 µM, active compounds read high
In short: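 cln2 rad14 yeast strain; compound exposure; growth inhibition read vs vehicle controls.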

[5] = NCI Yeast Anticancer Drug Screen. Data for the bub3 strain (AID 167); details: S. cerevisiae bub3 mutant strain, at 50.0 µM, active compounds read high
In short: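 Growth of a checkpoint-deficient yeast mutant is measured after compound exposure. Values represent inhibition relative to vehicle.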

[6] = NCI Yeast Anticancer Drug Screen. Data for the mlh1 rad18 strain (AID 175); details: S. cerevisiae mlh1 rad18 strain growth inhibition; at 50.0 µM; active compounds read high
In short: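 Yeast w/ defined DNA-repair lesions; compound exposure; growth vs vehicle controls → % inhibition.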

Measured: growth inhibition

CC1(C)S[C@H](c2ccccc2C(=O)O)N[C@@H]1CC(=O)O
inactive: [1] -35.3% | [2] -6.9% | [3] -49.5% | [4] -21.7% | [5] -26.5% | [6] -31.4%

CCCCCCC(C)C(CC)(C(=O)OCC)C(=O)OCC (configuration not stated)
inactive: [1] -16.1% | [2] 6.55% | [3] -0.2% | [4] 12.1% | [5] -14.3% | [6] 7.65%

NCC(O)CN
inactive: [1] -13.8% | [2] -0.75% | [3] -2.75% | [4] -8.2% | [5] -0.55% | [6] 1.45%

CC1(C)N=C(N)N=C(N)N1c1ccc(C(=O)c2ccccc2)cc1
inactive: [1] 2.65% | [2] -3.5% | [3] -3.3% | [4] -3.1% | [5] 13.5% | [6] 15.5%

COc1ccc(/C=N/NC(=O)O)cc1
inactive: [1] 4.55% | [2] -5.35% | [3] -24% | [4] -12.3% | [5] -32.5% | [6] -18.4%

CCOC1=C/C(=N\NC(N)=O)CCC1
inactive: [1] 9.35% | [2] 7.2% | [3] -1.1% | [4] 27.8% | [5] 3.95% | [6] 0.1%

Clc1ccc2cc3ccccc3cc2c1
inactive: [1] -16.7% | [2] 2.5% | [3] -3.95% | [4] -16.4% | [5] 5.8% | [6] -21%

COc1ccc(/C=C2\N=C(c3cc(OC)c(OC)c(OC)c3)OC2=O)cc1
inactive: [1] 20.2% | [2] 13.1% | [3] 18.6% | [4] 24.6% | [5] 22.1% | [6] 7.5%

O=C1OC(=O)C2=C1CCCC2
inactive: [1] 8.05% | [2] -18.9% | [3] 18.8% | [4] -1.15% | [5] -18% | [6] 6.7%

NCCN1CCCCCc2ccccc21
inactive: [1] -63.2% | [2] -53% | [3] -49.8% | [4] -17.4% | [5] -41.1% | [6] -39.3%

CCc1ncc(C)[nH]1
inactive: [1] 0.55% | [2] -13.8% | [3] -6.35% | [4] -0.15% | [5] -12.1% | [6] -8.8%

CCCCCCCCCC(=O)OCC1OC(n2cc(F)c(=O)[nH]c2=O)C(NC(=O)OCc2ccccc2)C(OC(=O)CCCCCCCCC)C1O (configuration not stated)
inactive: [1] -5.9% | [2] -10.2% | [3] -11.8% | [4] 6.9% | [5] -0.35% | [6] -21%

CCOC(=O)c1ccc(C=O)cc1
inactive: [1] 15.5% | [2] -5.75% | [3] -4.95% | [4] 6.25% | [5] -5.8% | [6] -11.5%

CC1OC(=O)/C(=C\N(C)C)C1=O (configuration not stated)
inactive: [1] 1.25% | [2] 9% | [3] 13.2% | [4] 42.5% | [5] 7.75% | [6] 8.6%

CSc1nc2c(c(O)c(C)c(=O)n2C2OC(COC(C)=O)C(OC(C)=O)C(OC(C)=O)C2OC(C)=O)c(=O)n1C (configuration not stated)
inactive: [1] 10.1% | [2] -4.3% | [3] 62.8% | [4] 32.9% | [5] 34.7% | [6] 7.25%

CC1=C(O)C(=O)C(C2=C(O)C(=O)C(C)=C(O)C2=O)=C(O)C1=O
inactive: [1] 5.3% | [2] -12.4% | [3] 24.4% | [4] 10% | [5] 5.8% | [6] 12.6%

Cc1ccc(S(=O)(=O)/N=[N+](\[O-])c2ccc(N(C)C)cc2)cc1
inactive: [1] -32.4% | [2] -3.35% | [3] -7.55% | [4] -35.7% | [5] -7.8% | [6] -3.35%

CCN1C(=O)c2cc(=O)[nH]c(O)c2C1C (configuration not stated)
inactive: [1] 7.8% | [2] -2.7% | [3] -1.7% | [4] -20.4% | [5] -2.65% | [6] 10.9%

CS(=O)(=O)OC1COCOC1C1OCOCC1OS(C)(=O)=O (configuration not stated)
inactive: [1] 7.8% | [2] 1.35% | [3] 10.5% | [4] -10.4% | [5] -6% | [6] -0.55%

CC(C)CC(=O)c1ccc2ccccc2c1O
inactive: [1] -0.1% | [2] -17.1% | [3] 6.7% | [4] -12.2% | [5] -14.2% | [6] 5.95%

CC(Cc1nc2ccccc2[nH]1)Cc1nc2ccccc2[nH]1
inactive: [1] -7% | [2] 17.4% | [3] 7.1% | [4] 21.4% | [5] 2.3% | [6] 15.6%

Cc1ccc2sc3cc(=O)cc(C)c-3nc2c1
inactive: [1] 14.7% | [2] 0.7% | [3] -15.1% | [4] 8.35% | [5] 38.4% | [6] 25.4%

CC(CN1CCCCC1)SSC(C)CN1CCCCC1 (configuration not stated)
inactive: [1] 41.8% | [2] 14.9% | [3] 27% | [4] -29.1% | [5] 11.5% | [6] 44.2%

Cc1cc(C)c2c(c1)Nc1ccccc1P2c1ccccc1 (configuration not stated)
inactive: [1] 11.2% | [2] 14.2% | [3] 48.2% | [4] 31.1% | [5] 44.6% | [6] 53.6%

CN(CC(=O)NC(=O)c1ccccc1)Cc1ccccc1
inactive: [1] -1.7% | [2] -9.25% | [3] 3.95% | [4] -37% | [5] 3.55% | [6] -7.8%

CN(C)c1noc2c1c(=O)n(C)c(=O)n2C
inactive: [1] -27.8% | [2] -9.95% | [3] -11.6% | [4] -12.1% | [5] 2.6% | [6] 14.8%

COc1cc(C)cc(O)c1C=O
inactive: [1] 9.9% | [2] -9.95% | [3] -0.1% | [4] -17.1% | [5] -0.2% | [6] 3.45%

O=C(O)COc1ccc(/C=C2\SC(=S)NC2=O)cc1
inactive: [1] -3.9% | [2] -8.3% | [3] 1.6% | [4] -36.5% | [5] 18.9% | [6] -12.2%

Nc1c(-c2ncc[nH]2)ncn1CC(O)C(O)C(O)CO (configuration not stated)
inactive: [1] 7.5% | [2] 19.6% | [3] 12.3% | [4] 22.9% | [5] 3.2% | [6] 17.9%

Cc1c(-c2ccccc2)nc(N(C)C)oc1=O
inactive: [1] 19% | [2] -5.05% | [3] -6.8% | [4] -9% | [5] -16.2% | [6] -7.8%

N#CCN1CCOCC1
inactive: [1] 31.5% | [2] -1.55% | [3] 4.45% | [4] 15.2% | [5] 10.2% | [6] 27.1%

c1cc(OCCOc2cccc3ocnc23)c2ncoc2c1
inactive: [1] -12.8% | [2] -15.6% | [3] -5.85% | [4] -14.8% | [5] -18.4% | [6] 0.65%

CC(C)CC(CN(C)C)C(=O)/C=C/c1ccccc1 (configuration not stated)
inactive: [1] 18.2% | [2] -2.25% | [3] 19.4% | [4] -6.95% | [5] 11.8% | [6] 22.1%

C=CCNC(=S)NCc1cccc2ccccc12
inactive: [1] -3.45% | [2] 36.3% | [3] 34.1% | [4] -28.1% | [5] 32.4% | [6] 21.1%

Cc1ccc2nc(C)ccc2c1
inactive: [1] -38.2% | [2] -23.2% | [3] -2.7% | [4] -16.1% | [5] -0.2% | [6] -3.4%

Cc1ccc(NCC(=O)N2CC(=O)Nc3ccccc32)cc1
inactive: [1] -28.6% | [2] -21% | [3] -35.2% | [4] -4.45% | [5] -23.2% | [6] -15.8%

COc1cc(O)c(C(=O)C2Cc3ccccc32)c(OC)c1 (configuration not stated)
inactive: [1] -20.6% | [2] 12.5% | [3] 24.1% | [4] 21.6% | [5] 9.1% | [6] 41.8%

CC1(Br)CC2=C(CC1(C)Br)C(=O)C(c1ccccc1)=C(c1ccccc1)C2=O (configuration not stated)
inactive: [1] 9.25% | [2] 17.1% | [3] 39.2% | [4] 25% | [5] 12.3% | [6] 23.4%

CC(C)CCCC(C)C1CCC2C3CC=C4CC(P(=O)(c5ccccc5)c5ccccc5)CCC4(C)C3CCC12C (configuration not stated)
inactive: [1] 10.3% | [2] -9.9% | [3] -6.05% | [4] -10.5% | [5] 5.75% | [6] -12.1%

COC(=O)CCc1ccc(NC(=O)OC)cc1
inactive: [1] -1.4% | [2] 20.3% | [3] 10.9% | [4] 11.2% | [5] 14.8% | [6] -4.7%

NCc1ccc(S(=O)(=O)Nc2cc(Br)cc(Br)c2)cc1
inactive: [1] 16.4% | [2] 14.8% | [3] 30.2% | [4] 35.1% | [5] 12% | [6] 30.4%

CCOC(=O)CCC1CCCO1 (configuration not stated)
inactive: [1] -3.6% | [2] -19.1% | [3] -19.9% | [4] -4.8% | [5] -6.85% | [6] -1.05%
